# Laboratory results: PubChem BioAssay AID567 (The Scripps Research Institute Molecular Screening Center, 2006)
# Hit rate of the full screen: of about 65,000 compounds, about 370 (0.57%) were called active. The sample as a whole holds a higher share of actives than the screen did. A number with no mark means an inactive call.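 The calls were made as follows: active = activation above the screen-wide mean activation plus 3 SD (cut at about 19% in these data); inactive = the rest.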
# Target: 5-hydroxytryptamine receptor 1A (Homo sapiens) (UniProt P08908)
# Sequence (P08908 whole entry, looked up): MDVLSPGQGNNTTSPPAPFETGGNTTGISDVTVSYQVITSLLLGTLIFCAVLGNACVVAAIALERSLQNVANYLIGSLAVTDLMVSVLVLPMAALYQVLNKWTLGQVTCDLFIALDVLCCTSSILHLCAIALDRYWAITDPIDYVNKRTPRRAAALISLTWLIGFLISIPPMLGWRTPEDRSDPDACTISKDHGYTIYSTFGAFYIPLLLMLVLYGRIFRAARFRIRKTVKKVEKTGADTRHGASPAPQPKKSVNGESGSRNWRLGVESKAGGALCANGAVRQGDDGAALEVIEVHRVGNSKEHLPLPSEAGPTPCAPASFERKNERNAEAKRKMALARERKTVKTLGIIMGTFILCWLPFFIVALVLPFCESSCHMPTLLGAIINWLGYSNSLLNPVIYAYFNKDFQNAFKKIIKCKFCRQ
# Assay: agonism at serotonin HTR1A receptor – cell-based, CHO, Ga15 NFAT-bla reporter, primary screen (AID 567);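 also: 0% = DMSO wells and 100% = 5-CT at EC100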
# Settings: CHO 5-HT1a Ga15 NFAT-bla reporter, FRET ratio; at 10 µM; hits give high values; 0% basal, 100% maximal reference agonist
row,SMILES,activation
1,O=S(=O)(N1CCOCC1)N1CCN(c2ccccc2F)CC1,-0.75%
2,CCCOC(=O)c1[nH]c2c(c1C)C(=O)CC(c1cc(OC)c(OC)c(OC)c1)C2 (configuration not stated),-1.49%
3,CCOC(=O)CN(C(=O)CN1CCOCC1)c1ccc(Br)cc1,-0.22%
4,O=C1c2ccccc2-c2ncnc3c(N4CCOCC4)cc(N4CCOCC4)c1c23,0.99%
5,O=c1c2ccccc2oc2nc3n(c(=O)c12)CCCS3,-0.78%
6,CC1CCCN(c2ccc(C(=O)NCCc3ccccc3)cn2)C1 (configuration not stated),-0.9%
7,CNC(=O)CSc1nnc(CCc2ccccc2)n1-c1ccccc1,0.04%
8,CC(C)CCNC(=O)C(C)N(C(=O)Cn1nnc(-c2ccc(F)cc2)n1)C1CCCC1 (configuration not stated),0.97%
9,COc1ccc(O)c(C=Nc2cc(C)on2)c1,-4.57%
10,COc1ccc(-c2nnc(SCC(=O)NC3CCCCC3)o2)cc1OC,-1.36%
11,CCC12CN3CC(CC)(CN(C1)C31C(=O)N(C)c3ccc(C)cc31)C2=O (configuration not stated),-2.01%
12,CCn1c(SCC(=O)Nc2ccc3c(c2)OCCO3)nc2c(c1=O)SC(C)C2 (configuration not stated),1.05%
13,CC1CCCCN1CC(=O)NCc1ccc2c(c1)OCO2 (configuration not stated),0.18%
14,CC(C)Cn1c(N)c(C(=O)NCc2cccs2)c2nc3ccccc3nc21,77.6% (active)
15,CC1CCN(C(=O)Cn2cc(C(=O)c3ccco3)c3ccccc32)CC1,-0.71%
16,O=C(C(c1ccccc1)c1ccccc1)N1CCN(CC(O)COc2ccccc2)CC1 (configuration not stated),-2.69%
17,C=CCSC1=C(C#N)C(c2cc(Br)c(O)c(OC)c2)CC(=O)N1 (configuration not stated),1.53%
18,CCn1nnc(NC(=O)c2c(OC)cccc2OC)n1,0.51%
19,CCOc1ccc(NC(=O)Nc2cc(C)ccc2OC)cc1,-4.41%
20,O=C(COc1ccccc1)NCCc1nc2ccccc2[nH]1,2.44%
21,Cc1cccc(N2CCN(C(c3ccccc3)c3nnnn3CC3CCCO3)CC2)c1C (configuration not stated),-0.4%

row,SMILES,activation
1,CNC(=O)c1nnn(-c2ccccc2)c1C(=O)NC,-1.73%
2,CCn1c(=O)cc(OCC(=O)NCCCN2CCN(c3cccc(Cl)c3)CC2)c2ccccc21,-3.65%
3,O=C(CSC1=NCCS1)Nc1nc(-c2ccccc2)cs1,-0.71%
4,O=C1CCC(Cc2ccccc2)N1 (configuration not stated),-0.21%
5,CCOc1ccc2[nH]c(=O)c(C(c3nnnn3CCOC)N3CCOCC3)cc2c1 (configuration not stated),-1.3%
6,CC(C)(C)n1c(=O)[nH]c2c(c1=O)CCC2,-0.19%
7,Cc1cc(C(=O)COC(=O)CCCN2C(=O)c3ccccc3C2=O)c(C)n1C,-2.69%
8,CCn1c(CNC(=O)c2ccc(OC)c(OC)c2)nnc1SCC(=O)Nc1ccccc1,1.92%
9,CCN1CCN(Cc2nc3c(c(=O)n(C)c(=O)n3C)n2CC(=O)c2ccccc2)CC1,-1.47%
10,O=C(CS(=O)(=O)c1cn(Cc2cccc(F)c2)c2ccccc12)N1CCCCC1,0.6%
11,O=C(Nc1ccccc1N1CCN(C(=O)c2ccccc2)CC1)c1ccc2c(c1)OCO2,60% (active)
12,Cc1ccc(C(c2sc3nc(C)nn3c2O)N2CCN(c3ccccc3)CC2)cc1 (configuration not stated),1%
13,c1cc(-c2nn[nH]n2)ccc1CN1CCCCC1,-2.19%
14,O=C(Nc1cc(N2CCOCC2)ncn1)NC1(C(F)(F)F)Oc2ccc(Cl)cc2O1 (configuration not stated),-2.08%
15,O=C(CCCC(=O)N(CC(=O)NC1CCCC1)Cc1ccccc1Cl)Nc1ccccn1,0.54%
16,CCOC(=O)C1C(=O)C=C(c2ccc(OC)cc2)CC1c1ccco1 (configuration not stated),-1.83%
17,O=C(c1ccc2c(c1)OCCO2)C1CCN(S(=O)(=O)c2cccc(F)c2)CC1,-3.42%
18,c1ccc2cc(OCCN3CCCC3)ccc2c1,-1%
19,COCCCn1c2nc3ccccc3nc2c2c(=O)n(Cc3ccc(Cl)cc3)c(C)nc21,1.36%
20,CC(C)(C)n1nc2c(c1NC(=O)c1ccc(S(=O)(=O)N3CCCC3)cc1)CS(=O)C2 (configuration not stated),-0.05%
21,CCOC(=O)N1CCC(NC(=O)C(C)n2c3ccccc3c3cnn(C)c(=O)c32)CC1 (configuration not stated),-1.53%

row,SMILES,activation
1,Cc1ccccc1CSCC(=O)NC(=O)NC(C)(C)C,-1.47%
2,Cc1ccc(Oc2ccc(N)cc2)cc1,61.2% (active)
3,Cn1c(C(=O)NCCN2CCc3ccccc3C2)cc2c(=O)[nH]c3ccccc3c21,-1.75%
4,CCCS(=O)(=O)Nc1c(C(=O)O)[nH]c2ccccc12,-2.21%
5,CCOCCCN1C(=O)CN(C2CCCCC2)C(=O)C1c1ccc(OCC)c(OC)c1 (configuration not stated),0.91%
6,CCOc1cc(C2C(C(=O)OC)=CN(C3CCCC3)C=C2C(=O)OC)cc(Br)c1O,14.4%
7,O=S(=O)(Nc1ccccn1)c1ccc(Oc2ccccc2)cc1,0.59%
8,c1cnn(-c2cc(N3CCOCC3)ncn2)c1,42% (active)
9,Cn1c(=O)c(=O)n(C)c2cc(S(=O)(=O)NCCc3ccccc3)ccc21,-2.1%
10,O=C(NCc1ccco1)c1ccc(CS(=O)(=O)Cc2ccc(F)cc2)o1,-3.1%
11,COc1ccc(C)cc1NC(=O)CSc1nc(SC)ns1,-0.56%
12,COc1cccc2c(=O)n(CC(=O)N3CCCCCC3)ccc12,-2.41%
13,Cc1ccc(C(=O)CS(C)(=O)=O)cc1,-5.39%
14,Cc1noc(NS(=O)(=O)c2ccc(N3CC(O)=C(c4ccccc4)C3=N)cc2)c1C,147% (active)
15,O=C1c2ccncc2C(=O)N1C1CCCCC1,-3.22%
16,CCC(=O)c1ccc(OCC(O)CN2CC(C)OC(C)C2)cc1 (configuration not stated),-2.72%
17,O=C(O)c1ccc(F)c(S(=O)(=O)Nc2ccccc2)c1,1%
18,O=C1Nc2c(Br)cc(Br)cc2C1(O)N1CCOCC1 (configuration not stated),0.9%
19,CCc1c(C)nc2cc(-c3cccs3)[nH]n2c1=O,-3.62%
20,CC(=O)Cc1nsc(NC(=O)c2ccc(COc3ccc(C)cc3)o2)n1,-1.31%
